# Results filed as inconclusive are left out. Active and inactive are the calls of the source. The call rests on the fitted dose curve; in most records, active means well fitted cell-killing curve with a large enough effect in the repeat runs; inconclusive means weak or mixed curves, or effect the other way; inactive means flat fitted curve, though single readings scatter. Non-standard residues stand in square brackets, D forms with d. Residues, ends and D or L forms follow the SMILES beside them. *: point of attachment. Sta = CC(C)C[C@H](N)[C@@H](O)CC(=O)O; Isovaleryl = CC(C)CC(=O)*
# Experiment: qHTS assay to identify small molecule antagonists of the estrogen receptor alpha (ER-alpha) signaling pathway using the BG1 cell line in the presence of 0.1 nM 17-beta-estradiol - cell viability counter screen (AID 1259241); further: nearly all actives have a fitted effect of over 40% in size
# Conditions: VM7Luc4E2 (BG1) viability, CellTiter-Fluor protease, 22 h, 0.1 nM estradiol agonist added; series mostly up to 92.4 µM
# Excerpt: National Center for Advancing Translational Sciences [NCATS]
# NIH Chemical Genomics Center [NCGC]
# U.S. Environmental Protection Agency [EPA]
# National Institutes of Environmental Health Sciences [NIEHS]
# National Toxicology Program [NTP]
# U.S. Food and Drug Administration [FDA]
# Estrogen receptor (ER), a member of the nuclear hormone receptor plays an important role in development, metabolic homeostasis and reproduction. Two subtypes of ER, ER-alpha and ER-beta, have similar expression patterns with some uniqueness in both types. Endocrine disrupting chemicals (EDCs) and their interactions with steroid hormone receptors like ER causes disruption of normal endocrine function. Therefore, it is important to understand the effect of environmental chemicals in ER signaling pathway. For identifying ER antagonists, VM7Luc4E2 cell line was used to screen against Tox21 compound libraries.
# VM7Luc4E2 cell line (provided by Denison MS, University of California) endogenously express full-length ER-alpha and is stably transfected with a plasmid containing four estrogen responsive elements (ERE) upstream of a luciferase reporter gene. The current screening for identification of ER-alpha inhibitors against Tox21 compound libraries used lower concentration (0.1 nM) of 17beta-Estradiol as a stimulator. The cytotoxicity of the Tox21 compound libraries against VM7Luc4E2 cell line was tested by measuring live-cell protease activity using CellTiter-Fluor assay in the same wells.
# Tox21 Assay Protocol Summary:
# VM7Luc4E2 cells were cultured in phenol red free assay medium containing 10% charcoal stripped FBS for 5 days prior to the assay. The cells were dispensed at 4,000 cells/well in 4 uL of assay medium into white wall/solid-bottom 1536-well plates (Corning Life Sciences, Corning, NY) using a Multidrop Combi (ThermoFisher Scientific, Waltham, MA) dispenser. After the assay plates were incubated at 37C and 5% CO2 for 24 hr, 23 nL of compounds dissolved in DMSO, positive controls or DMSO only was transferred to the assay plates by a Pintool station (Kalypsys, San Diego, CA). The transfer of compounds was followed by the addition of 1 uL of 0.1 nM (final concentration) agonist (17beta-Estradiol)/assay medium using a Flying Reagent Dispenser (FRD, Aurora Discovery, San Diego, CA). The plates were incubated at 37C and 5% CO2 for 22 hr. For cytotoxicity assay, 1 uL of CellTiter-Fluor reagent (Promega Corporation, Madison, WI) was added to each well using the FRD and after 30 min incubation at 37C and 5% CO2, The fluorescence intensity was measured using ViewLux plate reader (PerkinElmer, Shelton, CT).
# On the % scale 0 is the no-effect control and ±100 the full control effect.
Compound,outcome,"activity change, negative = cytotoxicity"
CC(CN1CC(=O)NC(=O)C1)N1CC(=O)NC(=O)C1 (stereo not given),inactive,–
CCN1CCN(C(=O)N[C@@H](C(=O)N[C@@H]2C(=O)N3C(C(=O)O)=C(CSc4nnnn4C)CS[C@H]23)c2ccc(O)cc2)C(=O)C1=O,inactive,–
CC(C)OC(=O)C(C(=O)OC(C)C)=C1SC=CS1,inactive,–
CC(=O)Nc1ccc(OCCOCCOc2ccc(NC(C)=O)cc2)cc1,inactive,–
N=C(N)N,inactive,–
CC(=O)OC1CCC(C(C)(C)C)CC1 (stereo not given),inactive,–
CN1C(CCl)Nc2cc(Cl)c(S(N)(=O)=O)cc2S1(=O)=O (stereo not given),inactive,–
O=c1[nH]c(=O)c2cn[nH]c2[nH]1,inactive,–
O=C(O)CCC(=O)Nc1ccc(S(=O)(=O)Nc2nccs2)cc1,inactive,–
CC(C)CC(=O)N[C@H](C(=O)N[C@H](C(=O)N[C@@H](CC(C)C)[C@@H](O)CC(=O)N[C@@H](C)C(=O)N[C@@H](CC(C)C)[C@@H](O)CC(=O)O)C(C)C)C(C)C (Isovaleryl-VV[Sta]A[Sta]-OH),inactive,–
NNC(=O)CCCCC(=O)NN,inactive,–
COCc1nnc(-c2ccc[n+]([O-])c2)n1-c1c(Cl)c(Cl)cc2[nH]c(=O)c(=O)[nH]c12,inactive,–
CCCCc1ccc(Cl)cc1,inactive,–
CN(C)CCCN(C)C,–,-1.36% [at 8.39 µM] (inactive)
COC(=O)c1cc(Cl)c(NC(C)=O)cc1OC,inactive,–
Cc1ccc(OC(=O)CC(C)C)cc1,inactive,–
O=S(=O)(O)c1cc(I)c(O)c2ncccc12,inactive,–
Cc1ccc(Br)cc1,inactive,–
CCOC(=O)c1ccc(N(C)C)cc1,inactive,–
C=CCN(CC=C)CC=C,inactive,–

Compound,outcome,"activity change, negative = cytotoxicity"
CCCCNCC,inactive,–
CNC(=O)c1c(I)c(NC(C)=O)c(I)c(C(=O)O)c1I,inactive,–
CCCc1ccc(O)c(OC)c1,inactive,–
NS(=O)(=O)c1cc2c(cc1C(F)(F)F)NCNS2(=O)=O,inactive,–
C[Si](C)(C)O[Si](O)(O)O,inactive,–
CCCCCC(CC)OC(=O)CCCOc1ccc(Cl)cc1Cl (stereo not given),inactive,–
CCO/C=C1\N=C(c2ccccc2)OC1=O,inactive,–
CCOC(=O)[C@H](CCc1ccccc1)N[C@H]1CS[C@H](c2cccs2)CN(CC(=O)O)C1=O,inactive,–
O=C1Nc2ccccc2C1=O,inactive,–
Cc1ccc2ccccc2n1,inactive,–
COc1cc(OC)cc(OC)c1,inactive,–
CC(C)(C)C(=O)CC(=O)C(C)(C)C,inactive,–
O=CN1CCCCC1,inactive,–
Cc1ccccc1OCC(=O)O,inactive,–
C=CC(=O)OCCOCCOCC,inactive,–
CN(C)CCc1c[nH]c2ccc(CS(=O)(=O)N3CCCC3)cc12,inactive,–
CCN(CC)CC(=O)Oc1ccc(NC(C)=O)cc1,inactive,–
BrCCOc1ccccc1,inactive,–
COC(=O)C(c1ccccc1Cl)N1CCc2sccc2C1 (stereo not given),inactive,–
CCCCCCCCCCCCCCBr,inactive,–

# Reference: PubChem BioAssay (Tox21)
